Assay results taken from PubChem BioAssay (NCATS).
Values joined by “and” are separate entries in the source; they are usually repeats but may differ in a detail not shown here. Equal values may be shown once. Records with an inconclusive call do not appear. Where a structure was tested more than once in an assay, its records may differ in their call. Active and inactive are the calls of the source. Unless noted, calls come from the whole dose curve; as a rule, active = well fitted curve in the direction sought with a large enough effect; inconclusive = small, poorly fitted or top-dose-only effect, or another doubt; inactive = no such curve, though single readings can be large; an effect the other way counts as inactive or inconclusive.

How the values were obtained:
[1] = Cellular Toxicity (caspase-3) HUV-EC-C (AID 656);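 note: 0% = DMSO basal and 100% = 100 µM tamoxifen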
Procedure, shortened: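 HUV-EC-C endothelial cells, 1000/well, were pre-incubated 5 hr at 37°C, then exposed to compounds for 16 hr at 37°C. Caspase-Glo 3/7 luminescence was read after 20 min at room temperature. AC50 came from Hill fits, normalized to DMSO and 100 uM tamoxifen.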

[2] = biological target: Cytochrome P450 3A4 (Homo sapiens) (UniProt P08684); assay: qHTS Assay for Inhibitors and Substrates of Cytochrome P450 3A4 (AID 884); note: series mostly up to about 57 µM; % is set by controls: 0 for no effect and ±100 for the full control effect; nearly all actives have a fitted effect of over 50% in size
Cytochrome P450 3A4 (Homo sapiens), sequence (P08684 whole entry, looked up): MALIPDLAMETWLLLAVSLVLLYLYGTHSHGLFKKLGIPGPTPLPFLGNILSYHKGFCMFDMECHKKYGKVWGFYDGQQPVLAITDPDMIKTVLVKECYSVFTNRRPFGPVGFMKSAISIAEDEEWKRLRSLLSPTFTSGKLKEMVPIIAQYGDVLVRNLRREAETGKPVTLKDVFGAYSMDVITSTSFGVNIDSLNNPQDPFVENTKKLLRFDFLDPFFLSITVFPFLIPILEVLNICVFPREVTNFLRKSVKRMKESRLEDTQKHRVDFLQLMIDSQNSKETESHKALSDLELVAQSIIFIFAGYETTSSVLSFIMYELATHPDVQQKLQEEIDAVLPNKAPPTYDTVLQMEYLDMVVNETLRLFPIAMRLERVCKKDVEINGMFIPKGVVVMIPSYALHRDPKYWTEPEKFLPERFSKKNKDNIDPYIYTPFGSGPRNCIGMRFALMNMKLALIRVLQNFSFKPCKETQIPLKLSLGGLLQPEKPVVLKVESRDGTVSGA
Procedure, shortened: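 20 nM human CYP3A4 with 25 uM Luciferin-PPXE (at KM) in 200 mM KPO4, preincubated 10 min with compound; NADPH regeneration started a 60 min RT reaction. Luciferin detected by luminescence, normalized to 57 uM ketoconazole as full inhibition.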

[3] = Cell Viability - LYMP2-003 (AID 965);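 note: cells exposed to compounds for 24 h before reading; 0% = DMSO only and full effect = 92 µM tetraoctylammonium bromide; nearly all actives have a fitted effect of over 50% in size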
Procedure, shortened: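 Human lymphoblastoid cells (2500/well) were pre-incubated 5 hr at 37 C, then exposed to compounds over a concentration range for 24 hr at 37 C. Intracellular ATP was read by CellTiter-Glo luminescence; AC50 came from Hill-equation fits.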

[4] = Cell Viability - LYMP2-015 (AID 971);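 note: 0% = DMSO only and full effect = 92 µM tetraoctylammonium bromide; nearly all actives have a fitted effect of over 55% in size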
Procedure, shortened: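 Luminescent ATP read-out (CellTiter-Glo) served as the viability measure after lymphoblastoid cells were exposed to compounds for 24 hours at 37 C. Concentration-response data were fitted with the Hill equation to give AC50.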

[5] = Cell Viability - LYMP2-020 (AID 986);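 note: series mostly up to about 92 µM; plate controls were DMSO only for no effect and tetraoctylammonium bromide at 92 µM for full effect; nearly all actives have a fitted effect of over 55% in size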
Procedure, shortened: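 Luminescent ATP signal (CellTiter-Glo, 30 min at room temperature) is the read-out after 24 h compound treatment of lymphoblastoid cells at 37 C. AC50 values come from Hill-equation fits across concentrations.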

[6] = qHTS assay for small molecule antagonists of peroxisome proliferator-activated receptor delta signaling (AID 588535; active = well fitted inhibition curve with a large enough effect in the signal ratio, with a control signal flat, not every such curve was filed as active; the % refers to the signal ratio;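 for max response: cells co-treated with a PPAR-delta agonist as stimulator during compound exposure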); conditions: HEK293T PPARd-UAS-bla, beta-lactamase FRET ratio, 18 h; 460 nm channel
Procedure, shortened: (§1)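 HEK293T PPAR-delta-UAS-bla cells, 4000/well, 2% charcoal/dextran FBS; 5 h 37 C; cpd titration; 18 h 37 C; CCF4 2 h RT; FI 460/530 nm; Hill fit → IC50, efficacy.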

[7] = biological target: Peroxisome proliferator-activated receptor delta (Homo sapiens) (UniProt Q03181); assay: as above
Peroxisome proliferator-activated receptor delta (Homo sapiens), sequence (Q03181 whole entry, looked up): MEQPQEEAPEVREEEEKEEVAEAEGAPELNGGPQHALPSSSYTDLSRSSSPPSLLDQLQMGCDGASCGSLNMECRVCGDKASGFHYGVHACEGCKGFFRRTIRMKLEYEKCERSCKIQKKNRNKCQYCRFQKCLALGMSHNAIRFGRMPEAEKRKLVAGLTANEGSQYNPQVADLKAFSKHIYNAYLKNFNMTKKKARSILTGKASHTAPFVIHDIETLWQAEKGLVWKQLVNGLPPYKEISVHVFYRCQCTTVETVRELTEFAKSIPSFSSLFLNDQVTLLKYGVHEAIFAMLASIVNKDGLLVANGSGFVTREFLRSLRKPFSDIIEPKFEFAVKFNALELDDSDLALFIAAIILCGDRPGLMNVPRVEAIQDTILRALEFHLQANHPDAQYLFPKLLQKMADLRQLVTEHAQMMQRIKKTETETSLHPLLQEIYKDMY
Procedure, shortened: as §1

[8] = biological target: Peroxisome proliferator-activated receptor gamma (Homo sapiens) (UniProt P37231); assay: qHTS assay for small molecule antagonists of peroxisome proliferator-activated receptor gamma signaling (AID 588537; active = well fitted inhibition curve with a large enough effect in the signal ratio, with a control signal flat, not every such curve was filed as active; the % refers to the signal ratio;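 note: reporter cells co-stimulated with 50 nM rosiglitazone agonist during compound treatment; % of control where 0% means no effect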)
Peroxisome proliferator-activated receptor gamma (Homo sapiens), sequence (P37231 whole entry, looked up): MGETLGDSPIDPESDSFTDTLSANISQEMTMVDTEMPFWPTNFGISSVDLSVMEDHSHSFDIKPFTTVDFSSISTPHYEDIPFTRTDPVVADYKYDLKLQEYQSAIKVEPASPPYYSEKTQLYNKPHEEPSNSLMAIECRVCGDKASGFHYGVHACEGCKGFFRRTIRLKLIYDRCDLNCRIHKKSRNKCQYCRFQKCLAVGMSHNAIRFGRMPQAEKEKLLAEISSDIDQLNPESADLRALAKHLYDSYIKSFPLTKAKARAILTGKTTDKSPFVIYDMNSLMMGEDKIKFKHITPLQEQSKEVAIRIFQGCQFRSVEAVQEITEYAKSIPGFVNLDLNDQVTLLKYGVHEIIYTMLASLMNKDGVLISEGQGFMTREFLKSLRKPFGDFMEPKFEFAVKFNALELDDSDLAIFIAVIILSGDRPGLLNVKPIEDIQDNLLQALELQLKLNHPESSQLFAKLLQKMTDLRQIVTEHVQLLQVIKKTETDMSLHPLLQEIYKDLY
Procedure, shortened: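 Antagonist mode, beta-lactamase reporter in HEK293; charcoal/dextran FBS 1%; 3000 cells/well, 37 C 6-6.5 h; cpd titration + rosiglitazone 50 nM final, 16 h 37 C; CCF4, 2 h RT; 460/530 nm; Hill fit → IC50, efficacy.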

[9] = qHTS assay for small molecule activators of the p53 signaling pathway (AID 651743; active = well fitted activation curve with a large enough effect in the signal ratio, not every such curve was filed as active; the % refers to the signal ratio; note: series mostly up to about 92 µM; % of control where 0% means no effect); conditions: HCT-116 p53RE-bla, beta-lactamase FRET ratio, 16 h; activation: stronger effect = higher value
Procedure, shortened: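 Read-out is fluorescence intensity from the LiveBLAzer B/G FRET substrate, added for 2 hours at room temperature after HCT-116 p53RE-bla cells had been incubated with compounds for 16 hours at 37 C.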

[10] = qHTS assay for small molecule activators of the nuclear factor-kappa B (NF-kB) signaling pathway (AID 651749; active = well fitted activation curve with a large enough effect in the signal ratio; the % refers to the signal ratio; note: potency is the fitted concentration of half-maximal effect; for activation: series mostly up to about 77 µM; % of control where 0% means no effect); conditions: NF-kB-bla ME-180 cells, beta-lactamase FRET ratio, 16 h; activation: stronger effect = higher value
Procedure, shortened: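 Readout: beta-lactamase reporter driven by an NF-kB response element, detected fluorescently as loss of FRET. Cells were the ME-180 line, treated 16 hr at 37C with pin-transferred compound.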

[11] = biological target: Nuclear receptor subfamily 1 group I member 2 (Rattus norvegicus) (UniProt Q9R1A7); assay: qHTS assay for small molecule activators of the rat pregnane X receptor (rPXR) signaling pathway (AID 651751; call rule not given here; note: 0% is about no effect); conditions: rPXR reporter cells, luciferase (One-Glo), 24 h
Nuclear receptor subfamily 1 group I member 2 (Rattus norvegicus), sequence (Q9R1A7 whole entry, looked up): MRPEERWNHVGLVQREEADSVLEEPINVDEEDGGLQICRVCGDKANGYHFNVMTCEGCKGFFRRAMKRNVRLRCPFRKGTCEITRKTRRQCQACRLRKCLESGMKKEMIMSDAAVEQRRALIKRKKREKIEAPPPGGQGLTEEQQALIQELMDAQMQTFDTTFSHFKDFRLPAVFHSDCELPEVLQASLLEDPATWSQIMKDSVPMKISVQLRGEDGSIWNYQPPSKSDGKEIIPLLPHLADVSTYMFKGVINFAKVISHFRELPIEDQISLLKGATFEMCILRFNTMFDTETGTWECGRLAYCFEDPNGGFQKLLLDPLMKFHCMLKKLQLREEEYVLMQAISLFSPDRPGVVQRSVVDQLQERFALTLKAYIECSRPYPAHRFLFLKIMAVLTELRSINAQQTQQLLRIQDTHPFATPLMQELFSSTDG

[12] = qHTS assay for small molecule activators of the human pregnane X receptor (PXR) signaling pathway (AID 720659; call rule not given here; note: 0% is about no effect)
[13] = MultiTox-Fluor Cytotoxicity Assay - LYMP1-001 - Live Cells (AID 947);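 note: 0% = DMSO only and full inhibition = tetraoctylammonium bromide control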
[14] = qHTS assay for small molecule agonists of the antioxidant response element (ARE) signaling pathway (AID 651741; active = well fitted activation curve with a large enough effect in the signal ratio; the % refers to the signal ratio; note: potency is the fitted concentration of half-maximal effect; for activation: % of control where 0% means no effect)
Procedure, shortened: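 Quantitative HTS in HepG2 cells stably expressing an ARE-beta-lactamase reporter; 16 h compound exposure at 37 C, followed by 2 h room-temperature incubation with LiveBLAzer B/G FRET substrate and fluorescence measurement.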

[15] = biological target: Vitamin D3 receptor (Homo sapiens) (UniProt P11473); assay: qHTS assay for small molecule antagonists of vitamin D receptor signaling (AID 588541; calls by dose curve;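 note: receptor activated by calcitriol during compound treatment; series mostly up to about 77 µM; % is set by controls: 0 for no effect and ±100 for the full control effect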)
Vitamin D3 receptor (Homo sapiens), sequence (P11473 whole entry, looked up): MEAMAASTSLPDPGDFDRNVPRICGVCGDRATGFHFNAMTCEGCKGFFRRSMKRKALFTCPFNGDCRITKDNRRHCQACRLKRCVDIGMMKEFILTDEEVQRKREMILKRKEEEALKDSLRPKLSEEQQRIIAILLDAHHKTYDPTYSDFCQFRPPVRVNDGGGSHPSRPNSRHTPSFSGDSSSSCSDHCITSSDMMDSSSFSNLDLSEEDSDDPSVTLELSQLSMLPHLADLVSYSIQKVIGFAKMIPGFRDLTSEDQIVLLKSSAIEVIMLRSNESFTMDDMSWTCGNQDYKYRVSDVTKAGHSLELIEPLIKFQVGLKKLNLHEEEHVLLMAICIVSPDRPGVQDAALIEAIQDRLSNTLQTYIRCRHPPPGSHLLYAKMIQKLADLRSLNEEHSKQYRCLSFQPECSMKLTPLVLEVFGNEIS
Procedure, shortened: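 Antagonist-mode beta-lactamase reporter assay: HEK293T VDR-UAS-bla cells were exposed to titrated compound alongside 1-alpha,25-dihydroxyvitamin D3 at 3 nM final for 16 h. Values were normalized to the 50 nM agonist control and DMSO basal, with IC50 and efficacy from Hill equation fits.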

[16] = biological target: Vitamin D3 receptor (Homo sapiens) (UniProt P11473); assay: qHTS assay for small molecule agonists of vitamin D receptor signaling (AID 588543; calls by dose curve;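 note: 0% = DMSO basal and 100% = reference agonist control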)
Procedure, shortened: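 GeneBLAzer VDR-UAS-bla HEK293T cells in 2% charcoal-stripped FBS medium were dosed with compound titrations for 16 h at 37 °C; CCF4 β-lactamase readout (405 nm ex, 460/530 nm em). EC50 and efficacy from Hill fits, normalized to 50 nM calcitriol (100%) and DMSO (0%).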

[17] = biological target: Bile acid receptor (Homo sapiens) (UniProt Q96RI1); assay: qHTS assay for small molecule antagonists of farnesoid X receptor signaling (AID 588526; calls by dose curve; note: % is set by controls: 0 for no effect and ±100 for the full control effect)
Bile acid receptor (Homo sapiens), sequence (Q96RI1 whole entry, looked up): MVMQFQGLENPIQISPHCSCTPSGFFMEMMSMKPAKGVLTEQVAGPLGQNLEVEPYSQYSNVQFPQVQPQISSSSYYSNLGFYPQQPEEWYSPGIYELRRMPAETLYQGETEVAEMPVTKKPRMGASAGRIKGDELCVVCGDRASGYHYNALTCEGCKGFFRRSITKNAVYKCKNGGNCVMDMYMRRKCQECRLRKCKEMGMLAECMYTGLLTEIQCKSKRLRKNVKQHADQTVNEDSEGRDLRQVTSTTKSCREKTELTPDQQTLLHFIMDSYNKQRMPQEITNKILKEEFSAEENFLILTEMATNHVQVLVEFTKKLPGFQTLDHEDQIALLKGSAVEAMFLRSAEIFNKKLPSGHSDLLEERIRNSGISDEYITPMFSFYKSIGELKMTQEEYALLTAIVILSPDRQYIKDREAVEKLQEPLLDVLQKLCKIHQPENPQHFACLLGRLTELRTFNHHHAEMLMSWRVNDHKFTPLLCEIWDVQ
Procedure, shortened: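 Beta-lactamase reporter antagonist mode: HEK293T FXR-UAS-bla cells, titrated compound, CDCA stimulation, 16 h 37 C, CCF4 dye 2 h RT. Data normalized to CDCA 50 uM and DMSO; Hill-fit IC50.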

[18] = biological target: Glucocorticoid receptor (Homo sapiens) (UniProt P04150); assay: qHTS assay for small molecule agonists of glucocorticoid receptor signaling (AID 588532; active = well fitted curve in the direction sought with a large enough effect in the signal ratio, with a control signal flat; the % refers to the signal ratio;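 note: 100% = dexamethasone at 0.1 µM and 0% = DMSO only wells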); conditions: HeLa MMTV-bla, beta-lactamase ratio, agonist, 18 h; stronger effect = higher value; percent of dexamethasone control, DMSO zero
Glucocorticoid receptor (Homo sapiens), sequence (P04150 whole entry, looked up): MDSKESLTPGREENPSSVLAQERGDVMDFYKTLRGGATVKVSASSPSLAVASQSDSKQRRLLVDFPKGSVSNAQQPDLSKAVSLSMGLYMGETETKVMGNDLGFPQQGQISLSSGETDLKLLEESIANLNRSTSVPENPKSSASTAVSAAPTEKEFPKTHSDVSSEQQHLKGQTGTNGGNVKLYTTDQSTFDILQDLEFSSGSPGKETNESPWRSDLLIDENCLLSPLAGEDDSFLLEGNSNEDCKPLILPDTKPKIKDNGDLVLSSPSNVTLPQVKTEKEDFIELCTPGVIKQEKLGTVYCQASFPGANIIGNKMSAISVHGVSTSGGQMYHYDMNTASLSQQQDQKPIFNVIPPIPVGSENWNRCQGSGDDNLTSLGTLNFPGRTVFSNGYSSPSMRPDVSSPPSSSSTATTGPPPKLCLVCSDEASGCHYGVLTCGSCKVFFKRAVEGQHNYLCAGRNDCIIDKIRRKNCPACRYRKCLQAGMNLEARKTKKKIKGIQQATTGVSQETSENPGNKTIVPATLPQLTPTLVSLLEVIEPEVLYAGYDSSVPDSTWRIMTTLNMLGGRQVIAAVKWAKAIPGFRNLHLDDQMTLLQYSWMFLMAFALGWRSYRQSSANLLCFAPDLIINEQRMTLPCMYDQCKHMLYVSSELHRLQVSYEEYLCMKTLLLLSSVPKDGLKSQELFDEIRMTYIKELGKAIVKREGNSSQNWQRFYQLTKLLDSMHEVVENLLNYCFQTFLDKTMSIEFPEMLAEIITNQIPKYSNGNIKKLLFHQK
Procedure, shortened: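 Agonist-mode qHTS: GRE-driven beta-lactamase in HeLa cells exposed 18 h to titrated compounds (up to 92 uM), then CCF4 ratio read after 2 h at RT; Hill-fitted EC50, efficacy relative to 0.1 uM dexamethasone.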

[19] = Cell Viability - LYMP1-002 - Assay at 40 hr (AID 994);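 note: 0% = DMSO only and full inhibition = 92 µM tetraoctylammonium bromide; nearly all actives have a fitted effect of over 60% in size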
Procedure, shortened: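 Luminescent ATP signal served as the viability readout, with decreases taken as toxicity. Cells were treated with compounds across a concentration range for 40 hours at 37 C, and AC50 values came from standard Hill modeling.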

O=[N+]([O-])c1cccc2ccccc12
-7.08% and 18.1%: max response [6]
inactive: outcome [1] | Potency [2] | Potency [3] | Potency [4] | Potency [5] | Potency [7] | Potency [8] | activation [9] -1.88% and -1.02% | activation [10] -0.404% and -0.717% | max response [11] 5.16% and 1.63% | outcome [12]

COc1ccc(C=O)cc1OC
inactive: Potency [2] | Potency [13] | Potency [4] | Potency [8] | Potency [14] | activation [9] -1.53% and 0.661% | max response [11] -2.56% and 1.92% | outcome [12]

CCOP(=S)(OCC)SCSC(C)(C)C
18.1% and -40.8%: max response [6]
inactive: outcome [1] | Potency [2] | Potency [3] | Potency [5] | Potency [7] | Potency [8] | outcome [15] | outcome [16] | Potency [14] | activation [9] 3.78% and -1.22% | max response [11] 3.05% and 5.9%

ClC(Cl)(Cl)c1ccccc1
inactive: Potency [2] | Potency [13] | Potency [3] | outcome [17] | activation [18] -6.79% and 7.81% | Potency [7] | outcome [15] | outcome [16] | Potency [14] | activation [9] -3.47% and -2.04% | max response [11] 1.62% and -4.94% | outcome [12]
32% and 10.5%: max response [6]

Clc1nc(Cl)nc(Nc2ccccc2Cl)n1
active: Potency [10] 25.1 µM
inactive: outcome [1] | Potency [2] | Potency [13] | Potency [3] | Potency [5] | Potency [19] | activation [18] 0.42% and 30.1% | Potency [8] | outcome [15] | outcome [16] | activation [9] -1.67% and -3.76% | activation [10] 0.657%

CCCCOCCOP(=O)(OCCOCCCC)OCCOCCCC
25%: max response [6]
inactive: Potency [13] | Potency [3] | Potency [5] | Potency [19] | activation [18] 0.713% and -16.4% | Potency [7] | Potency [8] | outcome [15] | outcome [16] | activation [9] -1.25% and 0.739% | activation [10] -1.15% and -0.483%

ClC(Cl)=C(Cl)Cl
inactive: outcome [1] | Potency [13] | Potency [3] | Potency [4] | Potency [5] | Potency [19] | outcome [17] | Potency [8] | outcome [15] | outcome [16] | Potency [14] | activation [9] -0.0832% and 0.219% | activation [10] 0.509% and -0.543% | max response [11] -0.799% and 2.48% | outcome [12]

CC(=O)[O-].CC(=O)[O-].O.O.O.[Pb+2]
active: Potency [14] 33.5 µM and 37.6 µM
inactive: outcome [1] | Potency [2] | Potency [13] | Potency [3] | Potency [4] | Potency [19]

O=C(Nc1ccccc1)N1CCC2(CC1)CCN(C(=O)Oc1ccccc1)CC2
inactive: Potency [2]
